# Assay results as given in ChEMBL document CHEMBL4888484, “Replenishing the malaria drug discovery pipeline: Screening and hit evaluation of the MMV Hit Generation Library 1 (HGL1) against asexual blood stage Plasmodium falciparum ,using a nano luciferase reporter read-out” (2022).
# Out of some 4,800 compounds screened, about 420 (8.8%) showed an effect of 50% or more. Shown is part of a subset that was picked to be rich in strong results.
# Test system: Plasmodium falciparum
# Assay: Confirmatory screen in NF54 nanoGlo assay, in single point, at 2uM, 72h
# Type: functional, Erythrocyte
# Details: timepoint 72 hour
row,SMILES,% Inhibition
1,Oc1ccc(-c2nnc(-c3ccc(O)cc3)nn2)cc1,51%
2,O=C(NOCc1ccc(F)cc1)NC1CCCCC1,-5%
3,O=C(c1ccccc1)N1N=C(C(F)(F)F)C2CCCCCC21O (stereo unspecified),-11%
4,CC(C)c1cccc(Nc2nc3ccncc3n(C(C)C)c2=O)c1,95%
5,CC(C)c1nc(C2CN(C(=O)Nc3ccc(F)c(Cl)c3)C2)n(C)n1,4%
6,Cc1cc(C)c(S(=O)(=O)N2CCC(C)(C(=O)NCc3ccc4c(c3)OCO4)CC2)cc1C,3%
7,Cn1cc(-c2noc(Cc3c(F)cccc3Cl)n2)ccc1=O,-1%
8,O=C(c1cccc(C(=O)N2CCN(C(c3ccccc3)c3ccccc3)CC2)c1)N1CCN(C(c2ccccc2)c2ccccc2)CC1,63%
9,CS(=O)(=O)N1CC[C@H](CC(=O)N2CCN(c3ccc(F)cc3)CC2)C1,-14%
10,CCOC(=O)c1ncn(C2CCCCC2)c1N,1%
11,Cc1nc2c(Oc3ccccc3)cccc2c2c1CCN2c1ccc(OC(F)(F)F)cc1,-17%
12,O=C(Nc1cnc(-n2ccnc2)nc1)C(c1ccccc1)c1ccccc1,36%
13,Cn1cc(CN2CCC(C(=O)NCCCN3CCCCC3)CC2)c2cc(Cl)ccc21,-7%
14,CCC(=O)N(Cc1ccc(-c2ccc(Cl)cc2)o1)[C@H]1CCS(=O)(=O)C1,38%
15,Cc1noc(C)c1CS(=O)(=O)CCC(=O)NC1CCCCC1,-11%
16,COc1cccc(C(=O)N2CCC3(CC2)C[C@@H](OCc2ccccc2)CCO3)c1,-3%
17,O=C1CC(c2cccc(NC(=O)CCc3ccccn3)c2)CC(=O)N1,3%
18,COc1ccc2nc(N3CN(Cc4ccccc4)CN(c4nc5ccc(OC)cc5s4)C3)sc2c1,3%
19,Cn1nc(C(=O)N2CCCCC[C@H]2C2CCCCC2)ccc1=O,-10%
20,O=C(NC(c1ccccc1)c1ccccc1)C1=COCCO1,-9%
21,O=C(Nc1ccncc1)c1nc(N2CCCC2)ncc1Br,-5%
22,CCn1cc(C(=O)O)c(=O)c2cc(F)c(N3CCN(S(=O)(=O)c4ccccc4)CC3)cc21,-10%

row,SMILES,% Inhibition
1,COc1nc(NC[C@H]2CCCN2C(C)C)ncc1F,66%
2,O=C(c1cncc(Br)c1)N1CC[C@H](c2nc(C3CCOCC3)no2)C1,-2%
3,O=C(CNC(=O)c1ccc(C(F)(F)F)cc1)Nc1cnc2c(c1)COCC2,-1%
4,COc1ccc(S(=O)(=O)Nc2c(C)ccc3nsnc23)cc1OC,4%
5,CCN(CCC1CCN(C(=O)Nc2ccc(OC3CCOCC3)c(C)c2)CC1)CC(C)C,-3%
6,CCn1c(=O)c(N2CCC[C@H](C(=O)NCc3ccccc3OC)C2)nc2cccnc21,-7%
7,CC1CCC(c2noc([C@H]3CCO[C@@H]3c3cncc(Br)c3)n2)CC1 (stereo partly specified),52%
8,CN(C(=O)NC1CCCC1)c1nc2c(s1)CN(Cc1ccccc1)C2=O,-12%
9,CCOc1ccc(-[n+]2cc(-c3ccccc3)n3c2CCC3)cc1,80%
10,C[C@@](CO)(NC(=O)Nc1cc(-c2ccco2)ccc1F)C1CC1,-4%
11,Cc1cccc(CC(=O)N[C@@H](C)CCC(=O)O)c1,4%
12,Cc1ccccc1S(=O)(=O)c1cc2cc(Br)cc(Br)c2nc1N,0%
13,O=C1C2C3C=CC(C3=C(c3ccccc3)c3ccccc3)C2C(=O)N1CCO (stereo unspecified),-5%
14,CCc1cc(N2C[C@@H]3NC(=O)CN(C)Cc4ccc(OC)c(c4)Oc4cccc(c4)CO[C@H]3C2)nc(N(C)C)n1,60%
15,C[C@]1(CCc2ccc(O)cc2)Nc2ccccc2-c2nc(=O)c(-c3ccc(F)cc3)nn21,8%
16,Cc1ccc(C(F)(F)C(=O)NCCC(=O)NS(C)(=O)=O)cc1,49%
17,COc1ccc(N2CCN(c3nccn4nc(-c5cccs5)cc34)CC2)cc1,6%
18,Cc1cc(Br)ccc1N1CC[C@@H](C(=O)NC2CC2)C1=O,2%
19,CC(C)N(CC(=O)Nc1nccs1)Cc1ccccn1,68%
20,CN(C)CCCNCc1ccccc1F,-2%
21,CN(Cc1nnc[nH]1)C(=O)C1(C)CCC1,-11%
22,CS(=O)(=O)n1c(CCCc2ccccc2)nc2ccccc21,1%

row,SMILES,% Inhibition
1,Cc1nc2cc3c(cc2n1CC(=O)Nc1ccc(Cl)cc1)OCCCO3,-4%
2,CCCOc1cccc2c(NC3CCN(CCOC)CC3)ccnc12,22%
3,CCOC(=O)CNc1ccc(F)c(Cl)c1,-6%
4,COc1ccc(S(=O)(=O)N2CCN(Cc3noc(CCC(=O)N(C)Cc4ccccc4)n3)CC2)cc1,-6%
5,O=C(Cc1ccc(N(Cc2cccc(F)c2)C(=O)c2cccc(F)c2)cc1)NCCN1CCCCC1,38%
6,CN1CCC(N2CCN(Cc3ccc4cc(O)ccc4c3)CC2)CC1,46%
7,CN1CC[C@H](CN(C)Cc2ccc3cc(O)ccc3c2)C1,9%
8,O=C1c2ccccc2C(c2ccc(NC(=O)c3cccc4ccccc34)cc2)(c2ccc(NC(=O)c3cccc4ccccc34)cc2)c2ccccc21,83%
9,CNC(=O)CCS(=O)(=O)CCCC(=O)Nc1c(C)cc(C)cc1C,-14%
10,CC1CCCC(N2C(=O)c3ccccc3C2NCc2ccccc2)C1C (stereo unspecified),0%
11,Cc1ccccc1Cn1nc2ccc(S(=O)(=O)N3CCOCC3)cn2c1=O,4%
12,O=C(N[C@@H]1CN(Cc2ccccn2)CCC[C@H]1O)c1ccc(OCc2ccccc2)cc1,30%
13,C[C@H]1CS(=O)(=O)C[C@H]1NC(=O)Nc1ccc2ccoc2c1,-5%
14,COc1ccc(-c2cc3nc(C)cc(N4CCN(C/C=C/c5ccccc5)CC4)n3n2)cc1OC,42%
15,Cc1cc(N(C)CCC2CC2)nc([C@H](C)N(C)CCC2CC2)n1,52%
16,COc1cc(CNC2CCCCC2)cc(Br)c1OCc1ccccc1Cl,5%
17,COC(=O)c1nc2ccccc2c(-c2cn(-c3ccc(C(F)(F)F)cc3)nn2)c1C(=O)OC,1%
18,Cc1cccc(C)c1NC(=O)C1CCN(S(=O)(=O)c2c(C)nn(-c3ccccc3)c2C)CC1,-6%
19,Cn1c(N2CCN(Cc3ccc4c(c3)OCO4)CC2)cc(=O)n(C)c1=O,-12%
20,Cc1ccc(CNC(=O)c2nc(-c3ccncc3)cs2)o1,7%
21,O=C(NCCc1cc(F)cc(F)c1)C1CC2CCC1C2 (stereo unspecified),0%
22,CCNC(=O)NCCOC(=O)c1cccc(C)c1Cl,1%

row,SMILES,% Inhibition
1,CCS(=O)(=O)C1CN(C(=O)c2ccnn2C2CCCC2)C1,-7%
2,COc1ccc(CC(=N)Nc2cc3cc(OC)c(OC)cc3c(Cc3ccc(OC)c(OC)c3)n2)cc1OC,80%
3,N[C@@H](CO)c1cccc(Br)c1,7%
4,Cc1ccc(OCC(=O)Nc2ccc(N3CCn4c(nc5ccccc54)C3)cc2Cl)cc1,-17%
5,O=C(Nc1cccc(C(F)(F)F)c1)C(Oc1ccccc1)Oc1ccccc1,-20%
6,CN1CCC(Nc2ncnc3c2cnn3C)C1c1ccc(Cl)cc1 (stereo unspecified),4%
7,O=C(Nc1ccccc1)c1ccc(Nc2ncc(-c3cccc(F)c3)cn2)cc1,-3%
8,COc1ccc2c(c1)CN(c1nnc(C3CC3)o1)CC2,7%
9,COc1ccc(-[n+]2c(-c3ccccc3)cn3c2CCC3)cc1,77%
10,CC(NCCn1cccn1)C(=O)N1c2ccccc2CC1C (stereo unspecified),-10%
11,Cc1nn(C)cc1[C@@H]1CC(=O)Nc2c1cnn2C(C)(C)C,-14%
12,CCn1c(=O)c(N2CCN(C(=O)Nc3cccc(C(F)(F)F)c3)CC2)nc2ccccc21,-2%
13,N#Cc1nc(NC(=O)c2cc3c(s2)CCOC3)[nH]c1C#N,3%
14,C=CCNC(=S)NS(=O)(=O)c1ccc(Cl)cc1,3%
15,Cc1cc2nc(C(=O)NC3CCN(Cc4ccccc4)CC3)c(=O)n(C)c2cc1C,-8%
16,Cc1ccc(Cl)c2ccc(NC(=O)CCNC(N)=O)nc12,0%
17,CC(=O)N(c1ccccc1)[C@H]1C[C@@H](C)N(C(=O)C(F)(F)F)c2ccccc21,9%
18,COc1nc(NC2CCS(=O)(=O)CC2)ncc1F,75%
19,C[C@@H](CNc1nc(-c2ccccc2)nc2nc(-c3ccc(Cl)cc3)oc12)N1CCCCC1,60%
20,COc1ccccc1-n1c(=O)n(C2CCCC2)c(=O)c2c1ncn2Cc1ccccc1Cl,37%
21,CCOC1CC2(CCN(Cc3cc(Cl)c(OC)cc3Cl)C2)C1 (stereo unspecified),1%
22,O=C(COc1ccccc1)Nc1ccc2c(c1)C(O)=Nc1cccnc1O2,58%

row,SMILES,% Inhibition
1,COc1ccc(Nc2nnc(-c3ccc(NC(=O)C(=O)NCCCn4ccnc4)cc3)s2)cc1,56%
2,CN(C)Cc1ccc(NC(=O)c2cc(F)cc3c(=O)c4cc(F)ccc4[nH]c23)cc1,79%
3,Cc1cccn(Cc2nnnn2C2CC2)c1=O,3%
4,Cc1cccnc1C(=O)N1CC(n2cnnc2[C@@H]2CCCO2)C1,-2%
5,COc1ccc(CCc2nnc(NC(=O)Cc3c(C)noc3C)[nH]2)cc1OC,15%
6,CC1CC(NS(=O)(=O)CCCC(F)(F)F)CCN1 (stereo unspecified),-4%
7,CCNC(=O)c1csc(COc2ccc3c(c2)[C@H](c2ccc(C)cc2)N(C(=O)CC(C)C)CC3)n1,36%
8,Cc1nc2ccnn2cc1C(=O)Nc1ccc(CCC(C)C)cn1,-5%
9,Cc1nc2ccccc2n1C(=O)c1sc2ccccc2c1Cl,-1%
10,O=C(COc1ccccc1Cl)Nc1ccc(C2(c3ccc(NC(=O)COc4ccccc4Cl)cc3)c3ccccc3-c3ccccc32)cc1,0%
11,CC(=O)Nc1cc(NC(=O)c2cccc[n+]2[O-])c(F)cc1F,-2%
12,Cc1cc2c(cc1C)[C@H](C(=O)Nc1cc(C(N)=O)ccc1Cl)CO2,-1%
13,Cc1ccc(COc2cccc(CNC3CC3)c2)cc1,-7%
14,O=S(=O)(c1cccc(Cl)c1)N1CCc2nc(N3CCCCC3)nc(Oc3ccccc3)c2C1,73%
15,COc1ccc(C(=O)CN2C=CCC=C2c2nc(-c3ccc(Cl)cc3)cs2)cc1,72%
16,Cc1nnc(-c2ccc3ccn(CC(=O)Nc4ccc(F)c(Cl)c4)c3c2)o1,78%
17,Cc1cc(C)n(-c2nc(Nc3ccc(Cl)cc3)nc(Nc3ccc(Cl)cc3)n2)n1,82%
18,CCCC1(c2ccncc2)CC(C)OC1=O (stereo unspecified),-1%
